For orientation: inhibition means the percentage by which the read-out fell short of the control.

Structures are written as SMILES. Calls of active or inactive are those of the source. The rule behind the calls is not given here.

For the test, the target named is Pantothenate synthetase (Mycobacterium tuberculosis (strain ATCC 25618 / H37Rv)) (UniProt P9WIL5). The experiment in a line: Recombinant Mtb pantothenate synthetase (PanC) inhibitors, coupled enzyme, confirmatory (AID 375).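 Note: 0% = full reaction with vehicle and 100% = no enzyme background.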 The note with it: coupled enzyme assay; at 10 µM, active compounds read high.
Pantothenate synthetase (Mycobacterium tuberculosis (strain ATCC 25618 / H37Rv)), sequence (P9WIL5 whole entry, looked up): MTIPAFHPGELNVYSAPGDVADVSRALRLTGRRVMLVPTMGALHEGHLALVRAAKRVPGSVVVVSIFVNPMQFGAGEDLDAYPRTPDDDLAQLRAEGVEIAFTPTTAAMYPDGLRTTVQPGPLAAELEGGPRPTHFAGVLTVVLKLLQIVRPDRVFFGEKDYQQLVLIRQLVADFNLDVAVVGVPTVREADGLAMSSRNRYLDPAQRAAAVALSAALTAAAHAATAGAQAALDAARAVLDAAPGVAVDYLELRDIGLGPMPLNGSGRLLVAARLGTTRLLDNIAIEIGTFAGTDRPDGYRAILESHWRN
As to `CCOC(=O)c1ccc(NC(=O)CC2SC(=NC)N(C)C2=O)cc1` (stereo not drawn), the inhibition was 2% (inactive). Regarding `COc1ccccc1N(CC(=O)NCc1ccccn1)S(C)(=O)=O`, the inhibition is 0% (inactive). As for `CCCc1cc(C(=O)Nc2ccccc2C(=O)OC)no1`, the figure is 0% (inactive). As for `Cc1cc2cc(CNC(=O)c3ccc4c(c3)OCO4)ccc2[nH]1`, the figure is 0% (inactive); as for `O=C(CN1CCN(c2ccccn2)CC1)N1c2ccccc2CCc2ccccc21`, 0% (inactive); as for `CC(=O)Nc1ccc(S(=O)(=O)CCC#N)cc1`, 5% (inactive). For the molecule `CC1CCCN(C(=O)c2cc3c(-c4ccc(Cl)cc4)nn(C)c3s2)C1` (stereo not drawn), the inhibition was 4% (inactive).

As to `O=C(/C=C1\NC2(CCCC2)Cc2ccccc21)N1CCOCC1`, the inhibition is 0% (inactive). `CCC(=O)/C=C1\Sc2ccc(OC)cc2N1CCO`: the inhibition was 3% (inactive). The same measure for `COc1ccccc1-n1c(C)nnc1SCC(N)=O`: 0% (inactive); for `CN1CCN(C(=O)c2ccccc2N(Cc2ccccc2)S(C)(=O)=O)CC1`: 0% (inactive); for `CN(c1cccc(NS(=O)(=O)c2cccs2)c1)S(C)(=O)=O`: 0% (inactive). The same measure for `CCOC(=O)Cn1ncc(-c2ccccc2)c1N`: 6% (inactive); for `Cc1cnnc2c1-c1nonc1CC2`: 4% (inactive); for `Cc1ccc(C(=O)CC2(O)C(=O)N(CN3CCOCC3)c3ccccc32)cc1` (stereo not drawn): 7% (inactive).

Turning to `CCOC(=O)Cc1csc(NC(=O)CSc2nnc(C)n2C)n1`, the inhibition is 0% (inactive). `Cc1nc2ccccc2c(=O)n1NC(=O)Nc1ccccc1`: the inhibition was 0% (inactive). As for `COC(=O)c1ccccc1NC1c2ccccc2C(=O)N1c1cccnc1` (stereo not drawn), the inhibition is 0% (inactive). The same measure for `COC(=O)c1onc(C(=O)c2ccccc2)c1C(=O)OC`: 0% (inactive). As for `O=C(CN1CCCN(S(=O)(=O)c2ccc(F)cc2)CC1)Nc1ccccc1Br`, the figure is 5% (inactive); as for `CCc1cc2c(=O)c(-c3nc4ccccc4[nH]3)coc2c(CN2CCC(C)CC2)c1O`, 4% (inactive); as for `O=C(c1ccccc1)N1CCCCC(Sc2nnnn2-c2ccccc2)C1=O` (stereo not drawn), 0% (inactive). As for `CSc1nc(NC(C)(C)C)nc(Oc2ccc(=O)[nH]n2)n1`, the figure is 0% (inactive).

The values above are taken from PubChem BioAssay.
